Reference: PubChem BioAssay (EPA / NIEHS)
Activity calls are given as the source filed them. Rule for the calls: active = hit-call score of the fitted dose curve at least 0.9, where 1 is the maximum; inactive = score below 0.9.

read-out: Cytochrome P450 4A22 (Homo sapiens) (UniProt Q5TCH4); test: LTEA_HepaRG_CYP4A22: Life Technologies and Expression Analysis (LTEA) Assay for Cytochrome P450 4A22 (CYP4A22) using HepaRG (AID 2283495); details: mRNA level, 48 h; actives raise or lower the signal
Experimental: LTEA_HepaRG is a cell based, multiplexed-readout assay that uses HepaRG, a human liver cell line, with measurements taken at 48 hours after chemical dosing on a 96-well plate.LTEA_HepaRG_CYP4A22 is one of 102 assay component(s) measured in the LTEA HepaRG cell culture assay. It is a marker of NR mediated metabolism.Data from the assay component LTEA_HepaRG_CYP4A22 was analyzed into 1 endpoint. This assay endpoint, LTEA_HepaRG_CYP4A22, was analyzed with bidirectional fitting relative to DMSO as the negative control and baseline of activity. Using a type of inducible reporter, measures of mRNA induction for gain or loss-of-signal activity can be used to understand regulation of transcription factor activity. To generalize the intended target to other relatable targets, this assay endpoint is annotated to the cyp intended target family, where the subfamily is xenobiotic metabolism.
A total of 1060 chemcials from the ToxCast library were tested in eight-point concentration-response experiments. Cell culture and cytotoxicity assays were conducted at Thermo Fisher Scientific's Custom Services facility (Madison, WI). A single lot of human HepaRG cells (Thermo Fisher Scientific, Frederick, MD) was used for the cell culture experiments. 96-well format collagen type I coated plates of human HepaRG cells were prepared using established methods. Briefly, cryopreserved HepaRG cells were thawed, plated at a density of approximately 100,000 cells/well in HepaRG Thaw, Plate, and General Purpose media (HPRG770, Thermo Fisher Scientific), and incubated for 48 hours. 0.5% DMSO was selected as vehicle control to balance the requisite need of DMSO in HepaRG cultures to maintain differentiation (for example, baseline metabolism, proportions of hepatocytes vs. cholangiocytes), while enabling further hepatic receptor pathway activation (for example, PXR and CAR) in response to chemical exposure. 48 hours after plating, the culture medium was replaced with HepaRG Serum-Free Incudtion Media. Cells were exposed to each test chemical in duplicate and maintained in CO2 incubators for another 48 hours. Chemical plates were thawed to room temperature and 200x concentrations of treatment groups were prepared. 8-point conentration-reponse curves were made with the highest exposure at 100 uM, followed by half-log dilutions, all in 0.5% DMSO. Each test plate contained variouse controls, induction positive controls (1mM phenobarbital), cytotoxicity positive controls ([…] aflatoxin B1), vehicle controls (0.5% DMSO), and total lysis controls (0.5% DMSO). Cell morphology images were taken using an Essen IncuCyte FLR automated microscope, with six 96-well plates imaged in about 24 minutes. Images were captured and exported and JPEG files. Spent culture media was transfered to black-well plates for the LDH assay, and remaining media was sorted at -80 C for later use. Cells were treated with RLT buffer and frozen until shipped for gene expression analysis. Total RNA was isolated from the cell suspension in 75 uL of Buffer RLT (Qiagen, Germantown, MD 20874) by Quintiles/Expression Analysis (Durham, NC) using a custom isolation procedure. Total RNA from each plate well was transferred to a preamplification plate. Fluidigm's 96.96 Dynamic ArrayTM (Fluidigm, Amsterdam, the Netherlands) technology was used for gene expression analyses by quantitative reverse transcription polymerase chain reaction (qRT-PCR, performed by Quintiles/Expression Analysis, Durham, NC)89. Standard TaqManTM Assays (Applied Biosystems/ThermoFisher Scientific, Foster City, CA) were used to assess the expression of 93 genes selected based on their selectivity and sensitivity to important hepatic receptors known to be modulated by environmental chemicals; importance in human hepatocyte functionality; and hepatotoxicity. […]

Row | SMILES | outcome | AC50
1 | CCC(C)c1ccccc1O (stereo unspecified) | inactive | 
2 | CC(=O)Nc1ccc(O)cc1 | inactive | 
3 | O=C(CCCN1CCC(O)(c2ccc(Cl)cc2)CC1)c1ccc(F)cc1 |  | 64 µM (active)
4 | CN(Cc1cnc2nc(N)nc(N)c2n1)c1ccc(C(=O)N[C@@H](CCC(=O)O)C(=O)O)cc1 | inactive | 
5 | CCCCCCCCCCCCCCC | inactive | 
6 | CCCCC(CC)C(=O)O (stereo unspecified) | inactive | 
7 | OCC(CO)(CBr)CBr | inactive | 
8 | CCCCC=O | inactive | 
9 | Cc1[nH]nc2c1N=C(c1ccccc1Cl)c1cc([N+](=O)[O-])ccc1N2 |  | 8.32 µM (active)
10 | O=C1NS(=O)(=O)c2ccccc21 | inactive | 
11 | N=C(N)c1ccc(OCCCCCOc2ccc(C(=N)N)cc2)cc1 |  | 3.87 µM (active)
